Source: PubChem BioAssay (Tox21)
Inconclusive results are not listed. Activity calls are given as the source filed them. Unless noted, calls come from the whole dose curve; as a rule, active = well fitted curve in the direction sought with a large enough effect in the repeat runs; inconclusive = weak or mixed curves; inactive = no such curve, though single readings can be large; an effect the other way counts as inactive or inconclusive.

Tests used:
[1] = qHTS assay to identify small molecule that activate the aryl hydrocarbon receptor (AhR) signaling pathway - cell viability counter screen (AID 743086);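 note: HepG2 liver cells carrying the AhR DRE luciferase reporter; series mostly up to about 70 µM; nearly all actives have a fitted effect of over 45% in size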
Procedure, shortened: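 HepG2-AhR-luc (HG2L7.5c1) cells, 4000/well, treated 24 h at 37 C with compound; viability measured as CellTiter-Fluor fluorescence after 30 min in the same wells as the luciferase read.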

[2] = target: Peroxisome proliferator-activated receptor gamma (Homo sapiens) (UniProt P37231); assay: qHTS assay to identify small molecule agonists of the peroxisome proliferator-activated receptor gamma (PPARg) signaling pathway (AID 743094; active = well fitted activation curve with a large enough effect in the signal ratio in the repeat runs, not every such curve was filed as active; the % refers to the signal ratio)
Procedure, shortened: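 GeneBLAzer PPARg UAS-bla HEK293H cells carrying a stably integrated beta-lactamase reporter were pre-incubated 5 h at 37C, then exposed to compounds in DMSO for 17 h at 37C; LiveBLAzer B/G FRET substrate was added for 1 h at room temperature and fluorescence read.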

[3] = target: Peroxisome proliferator-activated receptor gamma (Homo sapiens) (UniProt P37231); assay: qHTS assay to identify small molecule antagonists of the peroxisome proliferator-activated receptor gamma (PPARg) signaling pathway (AID 743191; calls by dose curve; note: series mostly up to about 63 µM; nearly all actives have a fitted effect of over 30% in size)
Procedure, shortened: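 GeneBLAzer PPARg UAS-bla HEK293H cells, 5 h post-plating, exposed to compounds 17 h at 37C. LiveBLAzer B/G FRET substrate added for 1 h at room temperature; beta-lactamase reporter read by fluorescence intensity.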

[4] = qHTS assay to identify small molecule antagonists of the peroxisome proliferator-activated receptor gamma (PPARg) signaling pathway - cell viability counter screen (AID 743194); note: nearly all actives have a fitted effect of over 55% in size
Procedure, shortened: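 Cytotoxicity counter screen in PPARg-bla HEK293H cells, same wells as reporter assay. Compounds plus 50 nM rosiglitazone (final) for 17 h at 37 C, then viability read by CellTiter-Glo luminescence.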

[5] = qHTS assay for small molecule agonists of the antioxidant response element (ARE) signaling pathway (AID 743202; active = well fitted activation curve with a large enough effect in the signal ratio in the repeat runs, not every such curve was filed as active; the % refers to the signal ratio)
Procedure, shortened: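 Agonist mode reporter screen: HepG2 cells with ARE-controlled beta-lactamase are incubated with test compounds for 16 h at 37 C, and beta-lactamase activity is measured as fluorescence of cleaved B/G FRET substrate.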

[6] = qHTS assay for small molecule agonists of the antioxidant response element (ARE) signaling pathway - cell viability counter screen (AID 743203; calls by dose curve; note: nearly all actives have a fitted effect of over 55% in size)
Procedure, shortened: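 CellSensor ARE-bla HepG2 cells, 2,000 per well, rested 5 hrs at 37C/5% CO2, then exposed to compound in DMSO for 16 hrs; viability read as CellTiter-Glo luminescence after 30 min at room temperature, in the reporter wells.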

[7] = qHTS assay for small molecule activators of the heat shock response signaling pathway - cell viability counter screen (AID 743209); note: nearly all actives have a fitted effect of over 50% in size
Procedure, shortened: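 CellSensor HSE-bla HeLa cells, plated overnight at 37 C/5% CO2, were exposed to compounds in DMSO for 5 h at 37 C. Viability was then read in the same wells by CellTiter-Glo luminescence after 30 min at room temperature.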

[8] = qHTS assay for small molecule activators of the heat shock response signaling pathway (AID 743210; active = well fitted activation curve with a large enough effect in the signal ratio in the repeat runs, with a control signal flat, not every such curve was filed as active; the % refers to the signal ratio;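 note: HeLa cells with beta-lactamase reporter driven by heat shock elements; series mostly up to about 63 µM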)
Procedure, shortened: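 Quantitative high-throughput format using an engineered HeLa line in which heat shock response elements drive beta-lactamase; after 5 h with compound, cells received a B/G FRET substrate and fluorescence was read.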

[9] = qHTS assay to identify small molecule agonists of the peroxisome proliferator-activated receptor delta (PPARd) signaling pathway - cell viability counter screen (AID 743211); note: nearly all actives have a fitted effect of over 55% in size
Procedure, shortened: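 PPARd-bla HEK293H cells (UAS-beta-lactamase reporter) were treated with compounds for 17 h at 37 C. Viability was then read in the same wells by CellTiter-Glo luminescence after 30 min at room temperature.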

[10] = qHTS assay to identify small molecule antagonists of the peroxisome proliferator-activated receptor delta (PPARd) signaling pathway - cell viability counter screen (AID 743213); note: nearly all actives have a fitted effect of over 50% in size
Procedure, shortened: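 Cytotoxicity counter screen: CellTiter-Glo luminescence read 30 min after addition, in the same wells as the reporter assay. There, PPARd UAS-bla HEK293H cells (3000/well) were treated 17 h at 37 C with compound and 300 nM L165041.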

[11] = qHTS assay to identify small molecule agonists of the farnesoid-X-receptor (FXR) signaling pathway - cell viability counter screen (AID 743218); note: nearly all actives have a fitted effect of over 45% in size
Procedure, shortened: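 FXR-UAS-bla HEK 293T cells, plated 5 h at 37 C, were exposed to compounds for 16 h at 37 C. CellTiter-Glo was then added to the same wells as the bla readout; luminescence read after 30 min at room temperature.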

[12] = qHTS assay to identify small molecule antagonists of the farnesoid-X-receptor (FXR) signaling pathway - cell viability counter screen (AID 743221; active = well fitted cell-killing curve with a large enough effect in the repeat runs, not every such curve was filed as active; note: nearly all actives have a fitted effect of over 50% in size)
Procedure, shortened: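 FXR-UAS-bla HEK 293T cells were treated with test compounds plus chenodeoxycholic acid (50 uM final) for 16 h at 37 C. Cell viability in the same wells was then read as CellTiter-Glo luminescence after 30 min at room temperature.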

[13] = target: Vitamin D3 receptor (Homo sapiens) (UniProt P11473); assay: qHTS assay to identify small molecule agonists of the vitamin D receptor (VDR) signaling pathway (AID 743222; calls by dose curve)
Procedure, shortened: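 VDR-bla cells were plated 4 h at 37C/5% CO2, then exposed to compounds in DMSO for 16 h. After LiveBLAzer B/G FRET substrate addition and 2 h at room temperature, beta-lactamase reporter fluorescence was read.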

[14] = target: Vitamin D3 receptor (Homo sapiens) (UniProt P11473); assay: qHTS assay to identify small molecule antagonists of the vitamin D receptor (VDR) signaling pathway (AID 743223; active = well fitted inhibition curve with a large enough effect in the signal ratio in the repeat runs, not every such curve was filed as active; the % refers to the signal ratio)
Procedure, shortened: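 VDR-bla cells were plated, incubated 4 h at 37C, then given compound and 1alpha,25-dihydroxyvitamin D3 (3 nM final). After 16 h at 37C, LiveBLAzer B/G FRET substrate was added for 2 h at room temperature and fluorescence read.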

[15] = qHTS assay to identify small molecule agonists of the vitamin D receptor (VDR) signaling pathway - cell viability counter screen (AID 743224); note: series mostly up to about 63 µM; nearly all actives have a fitted effect of over 50% in size
Procedure, shortened: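 VDR-bla cells were preincubated 4 h at 37C/5% CO2, then exposed to compounds for 16 h. After the 2 h room-temperature bla FRET read, CellTiter-Glo was added to the same wells and luminescence read after 30 min.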

[16] = target: Peroxisome proliferator-activated receptor delta (Homo sapiens) (UniProt Q03181); assay: qHTS assay to identify small molecule agonists of the peroxisome proliferator-activated receptor delta (PPARd) signaling pathway (AID 743212; calls by dose curve)
Procedure, shortened: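 Quantitative high-throughput agonist screen in a HEK293H beta-lactamase reporter line under UAS control. Compounds in DMSO, at 37 C. Fluorescence read after 2 h with FRET substrate at room temperature.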

[17] = target: Peroxisome proliferator-activated receptor delta (Homo sapiens) (UniProt Q03181); assay: qHTS assay to identify small molecule antagonists of the peroxisome proliferator-activated receptor delta (PPARd) signaling pathway (AID 743215; active = well fitted inhibition curve with a large enough effect in the signal ratio in the repeat runs, not every such curve was filed as active; the % refers to the signal ratio;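 note: cells stimulated with agonist L165041 at 300 nM final during compound exposure; series mostly up to about 62 µM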)
Procedure, shortened: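 PPARd UAS-bla HEK293H cells were pre-incubated 5 h at 37 C, then given test compounds in DMSO plus agonist L165041 (300 nM final). After 17 h at 37 C, beta-lactamase FRET substrate was added; fluorescence read after 2 h at room temperature.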

[18] = target: Aryl hydrocarbon receptor (Homo sapiens) (UniProt P35869); assay: qHTS assay to identify small molecule that activate the aryl hydrocarbon receptor (AhR) signaling pathway (AID 743085);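 note: HG2L7.5c1 human HepG2 liver cells with stably integrated DRE-driven firefly reporter; series mostly up to about 70 µM; nearly all actives have a fitted effect of over 15% in size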
Procedure, shortened: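 HepG2 cells (HG2L7.5c1) stably carrying a firefly luciferase reporter driven by 20 dioxin responsive elements were exposed to compound for 24 h at 37C after a 5 h settling period; luminescence rise (ONE-Glo) indicated activation.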

[19] = target: Bile acid receptor (Homo sapiens) (UniProt Q96RI1); assay: qHTS assay to identify small molecule antagonists of the farnesoid-X-receptor (FXR) signaling pathway (AID 743217; active = well fitted inhibition curve with a large enough effect in the signal ratio in the repeat runs, not every such curve was filed as active; the % refers to the signal ratio)
Procedure, shortened: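 FXR-UAS-bla HEK 293T cells pre-incubated 5 h at 37 °C, then exposed to compounds with chenodeoxycholic acid (50 uM final) for 16 h at 37 °C. Beta-lactamase reporter read by LiveBLAzer B/G FRET substrate fluorescence after 2 h at room temperature.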

[20] = target: Bile acid receptor (Homo sapiens) (UniProt Q96RI1); assay: qHTS assay to identify small molecule agonists of the farnesoid-X-receptor (FXR) signaling pathway (AID 743220; active = well fitted activation curve with a large enough effect in the signal ratio in the repeat runs, not every such curve was filed as active; the % refers to the signal ratio)
Procedure, shortened: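 Beta-lactamase reporter under UAS control in GeneBLAzer FXR HEK 293T cells (5000/well) measured with LiveBLAzer FRET substrate after 2 h at room temperature. Compound exposure lasted 16 h at 37C.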
% is set by controls: 0 for no effect and ±100 for the full control effect.

Sequence of Aryl hydrocarbon receptor (Homo sapiens) (P35869 whole entry, looked up): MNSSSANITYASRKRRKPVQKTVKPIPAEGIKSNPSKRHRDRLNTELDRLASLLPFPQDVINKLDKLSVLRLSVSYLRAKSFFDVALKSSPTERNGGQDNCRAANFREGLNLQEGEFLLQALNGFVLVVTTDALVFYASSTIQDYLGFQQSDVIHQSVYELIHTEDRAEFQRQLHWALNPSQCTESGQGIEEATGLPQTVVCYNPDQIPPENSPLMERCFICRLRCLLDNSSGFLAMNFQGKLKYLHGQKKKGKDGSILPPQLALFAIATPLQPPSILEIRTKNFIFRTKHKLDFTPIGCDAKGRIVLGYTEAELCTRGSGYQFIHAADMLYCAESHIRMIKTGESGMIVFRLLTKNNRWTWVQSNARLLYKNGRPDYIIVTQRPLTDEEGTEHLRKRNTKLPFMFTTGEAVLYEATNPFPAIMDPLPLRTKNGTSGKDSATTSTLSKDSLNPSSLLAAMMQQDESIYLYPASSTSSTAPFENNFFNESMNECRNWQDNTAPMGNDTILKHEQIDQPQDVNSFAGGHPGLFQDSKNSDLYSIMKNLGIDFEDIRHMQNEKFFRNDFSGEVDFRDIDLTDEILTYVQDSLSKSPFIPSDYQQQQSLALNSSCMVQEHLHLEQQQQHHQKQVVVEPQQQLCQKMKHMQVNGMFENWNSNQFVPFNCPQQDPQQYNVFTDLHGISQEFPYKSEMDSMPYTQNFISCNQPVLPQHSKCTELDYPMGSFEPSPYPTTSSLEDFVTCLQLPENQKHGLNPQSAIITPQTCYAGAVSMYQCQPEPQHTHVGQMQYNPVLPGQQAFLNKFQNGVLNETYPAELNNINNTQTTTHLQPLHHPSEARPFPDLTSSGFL
Sequence of Peroxisome proliferator-activated receptor gamma (Homo sapiens) (P37231 whole entry, looked up): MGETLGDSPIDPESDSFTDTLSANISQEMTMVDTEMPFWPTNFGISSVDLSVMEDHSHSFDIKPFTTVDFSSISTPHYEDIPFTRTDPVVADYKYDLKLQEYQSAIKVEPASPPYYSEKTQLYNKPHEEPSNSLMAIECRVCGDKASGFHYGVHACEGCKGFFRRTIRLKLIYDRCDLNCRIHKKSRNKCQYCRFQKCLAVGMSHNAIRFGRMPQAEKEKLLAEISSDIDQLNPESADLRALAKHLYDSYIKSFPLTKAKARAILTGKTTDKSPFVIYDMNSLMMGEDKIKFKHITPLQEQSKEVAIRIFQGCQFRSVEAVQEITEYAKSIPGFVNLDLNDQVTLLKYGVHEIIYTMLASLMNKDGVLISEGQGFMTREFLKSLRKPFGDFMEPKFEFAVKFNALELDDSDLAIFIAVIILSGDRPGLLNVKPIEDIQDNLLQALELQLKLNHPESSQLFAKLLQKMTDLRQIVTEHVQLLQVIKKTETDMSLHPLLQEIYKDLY
Sequence of Peroxisome proliferator-activated receptor delta (Homo sapiens) (Q03181 whole entry, looked up): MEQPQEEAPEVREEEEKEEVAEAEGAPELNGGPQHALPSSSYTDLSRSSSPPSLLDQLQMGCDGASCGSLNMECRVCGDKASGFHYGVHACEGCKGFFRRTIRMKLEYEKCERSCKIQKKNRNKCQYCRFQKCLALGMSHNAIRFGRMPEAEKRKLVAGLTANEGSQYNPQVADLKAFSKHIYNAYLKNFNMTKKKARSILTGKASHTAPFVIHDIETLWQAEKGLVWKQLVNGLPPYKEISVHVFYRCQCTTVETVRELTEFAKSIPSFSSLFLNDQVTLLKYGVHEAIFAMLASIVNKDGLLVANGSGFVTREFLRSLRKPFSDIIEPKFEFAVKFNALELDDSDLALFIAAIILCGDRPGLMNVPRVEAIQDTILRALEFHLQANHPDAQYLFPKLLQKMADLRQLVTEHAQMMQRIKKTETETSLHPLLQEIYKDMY
Sequence of Bile acid receptor (Homo sapiens) (Q96RI1 whole entry, looked up): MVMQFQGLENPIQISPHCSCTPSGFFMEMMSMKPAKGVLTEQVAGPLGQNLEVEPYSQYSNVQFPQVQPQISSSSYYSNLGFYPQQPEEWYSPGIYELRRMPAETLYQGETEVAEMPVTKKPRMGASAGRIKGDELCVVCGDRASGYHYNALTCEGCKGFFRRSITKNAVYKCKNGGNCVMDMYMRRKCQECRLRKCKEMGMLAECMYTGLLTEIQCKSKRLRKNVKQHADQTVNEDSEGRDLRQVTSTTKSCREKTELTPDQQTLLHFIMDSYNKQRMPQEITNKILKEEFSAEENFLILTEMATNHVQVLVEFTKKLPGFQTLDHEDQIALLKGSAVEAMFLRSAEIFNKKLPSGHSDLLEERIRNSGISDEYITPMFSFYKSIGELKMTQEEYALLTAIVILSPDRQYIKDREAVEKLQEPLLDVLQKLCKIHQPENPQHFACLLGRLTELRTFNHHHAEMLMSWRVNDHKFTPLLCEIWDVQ
Sequence of Vitamin D3 receptor (Homo sapiens) (P11473 whole entry, looked up): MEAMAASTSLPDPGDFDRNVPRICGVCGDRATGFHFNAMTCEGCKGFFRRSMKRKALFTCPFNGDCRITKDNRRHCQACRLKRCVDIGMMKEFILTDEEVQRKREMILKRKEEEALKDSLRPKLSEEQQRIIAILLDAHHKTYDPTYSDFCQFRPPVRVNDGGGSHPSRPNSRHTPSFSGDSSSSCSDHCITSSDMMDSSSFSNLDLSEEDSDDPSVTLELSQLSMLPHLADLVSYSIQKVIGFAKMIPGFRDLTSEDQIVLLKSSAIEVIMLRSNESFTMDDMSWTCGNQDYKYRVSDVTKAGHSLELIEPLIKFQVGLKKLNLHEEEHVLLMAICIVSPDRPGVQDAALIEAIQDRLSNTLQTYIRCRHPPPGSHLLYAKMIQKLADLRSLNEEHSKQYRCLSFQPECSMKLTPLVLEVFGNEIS

CCCC(=O)OC
inactive: outcome [1] | outcome [2] | outcome [3] | outcome [4] | Potency [5] | outcome [6] | Potency [7] | outcome [8] | outcome [9] | outcome [10] | outcome [11] | outcome [12] | outcome [13] | outcome [14] | outcome [15]

CCCCCCCC(=O)N(C)C
inactive: outcome [1] | outcome [2] | outcome [3] | outcome [4] | Potency [5] | outcome [6] | Potency [7] | outcome [9] | outcome [16] | outcome [10] | outcome [17] | outcome [11] | outcome [12] | outcome [13] | outcome [14] | outcome [15]

CC1(C)S[C@@H]2[C@H](NC(=O)Cc3ccccc3)C(=O)N2[C@H]1C(=O)O (tested in a mixture with another compound)
inactive: outcome [1] | outcome [2] | outcome [3] | outcome [4] | Potency [5] | outcome [6] | Potency [7] | outcome [8] | outcome [9] | outcome [16] | outcome [10] | outcome [17] | outcome [11] | outcome [15]

Cc1ccc(S(=O)(=O)NC(=O)NN2CC3CCCC3C2)cc1 (centres undefined)
inactive: Potency [18] | outcome [1] | outcome [2] | Potency [5] | outcome [6] | outcome [8] | outcome [9] | outcome [16] | outcome [10] | outcome [17] | outcome [11] | outcome [12] | outcome [13] | outcome [14] | outcome [15]

CC(C)(C)NCC(O)COc1cccc2c1CCC(=O)N2 (centres undefined)
inactive: outcome [1] | outcome [2] | outcome [3] | outcome [4] | Potency [5] | outcome [6] | Potency [7] | outcome [8] | outcome [9] | outcome [16] | outcome [10] | outcome [17] | outcome [11] | outcome [12] | outcome [13] | outcome [15]

CN(C)c1cc(NC(=O)CNC(C)(C)C)c(O)c2c1C[C@H]1C[C@H]3[C@H](N(C)C)C(=O)C(C(N)=O)=C(O)[C@@]3(O)C(=O)C1=C2O
inactive: Potency [18] | outcome [2] | outcome [6] | Potency [7] | outcome [16] | outcome [10] | outcome [17] | outcome [19] | outcome [11] | outcome [20] | outcome [12] | outcome [13] | outcome [14] | outcome [15]

Clc1cc(Cl)c(Cl)c(Cl)c1Cl
inactive: Potency [18] | outcome [1] | outcome [4] | Potency [5] | outcome [6] | Potency [7] | outcome [8] | outcome [9] | outcome [10] | outcome [11] | outcome [12] | outcome [14] | outcome [15]

CC(C)C(C)C
inactive: outcome [1] | outcome [2] | outcome [3] | outcome [4] | Potency [5] | outcome [6] | Potency [7] | outcome [8] | outcome [16] | outcome [10] | outcome [17] | outcome [11] | outcome [12] | outcome [15]

c1cc2ccc3ccc4ccc5cccc6c(c1)c2c3c4c56
inactive: activation [18] 0.485% [at 3.79 µM] | viability change, negative = cytotoxic [1] 13.2% [at 3.79 µM] | activity change, negative = cytotoxicity [4] 27.2% [at 2.7 µM] | viability change, negative = cytotoxic [6] 6.8% [at 3.74 µM] | activity change, negative = cytotoxicity [7] 1.58% [at 2.7 µM] | activity change, negative = cytotoxicity [9] -28.1% [at 2.7 µM] | viability change, negative = cytotoxic [10] -10.9% [at 2.83 µM] | ratio activity, negative = inhibition [17] 2.1% [at 2.83 µM] | activity change, negative = inhibition [19] 6.71% [at 2.69 µM] | viability change, negative = cytotoxic [11] 0.833% [at 2.7 µM] | activity change, negative = cytotoxicity [12] 2.77% [at 2.69 µM] | activity change, negative = cytotoxicity [15] 11.1% [at 2.7 µM]
